This note sets out measurements from PubChem BioAssay (NCATS).

Records with an inconclusive call do not appear. A number with no mark means an inactive call. The call rests on the fitted dose curve; in most records, active means well fitted cell-killing curve with a large enough effect; inconclusive means small, poorly fitted or top-dose-only effect; inactive means flat fitted curve, though single readings scatter. Where a SMILES comes first, the peptide text is derived from it. Bridges are numbered along the chain shown (N, C = ends). [ ]: non-standard residue; d: D form. hArg = N=C(N)NCCCC[C@H](N)C(=O)O; Mpa = O=C(O)CCS
On the % scale 0 is the no-effect control and ±100 the full control effect.

The nature of this test: qHTS assay to identify small molecule inhibitors of chordoma cells - UCH-2 (AID 1259356). Particulars: UCH-2 chordoma viability, CellTiter-Glo ATP luminescence, 48 h; series mostly up to 46.1 µM; activity change, negative = inhibition: at the top concentration. The source says:
NIH Chemical Genomics Center [NCGC]
Chordoma is a rare and slow growing tumor that can occur anywhere along the spine, from the base of the skull to the tailbone. Current treatment options for chordoma is surgery and radiation therapy for those who are not candidates for surgery. But chordomas tend to return in the same location or surrounding areas of the original tumor after surgery and/or radiation. Chemotherapy can slow down the progression of the tumor. As chordoma is slow growing, the general cytotoxic agents that kill fast growing cells are ineffective, and some patients have been reported to respond to molecularly targeted drugs.
NCATS Pharmaceutical Collection (NPC) containing approximately 3000 clinically approved and investigational drugs were used to screen at 15 concentrations in a chordoma cell lines, UCH-2, to identify small molecule compounds that can inhibit chordoma cell growth.
NCGC Assay Protocol Summary:
Human chordoma cell line UCH-2 was dispensed at 800 per well in 4uL of culture medium into white solid bottom 1536-well plates (Corning Life Sciences, Corning, NY) using a Multidrop Combi (Thermo Scientific, Waltham, MA) dispenser. The assay plates were incubated at 37 C and 5% CO2 for an overnight, and then 23nL of compounds dissolved in DMSO and positive control were transferred using a Pintool station (Wako, San Diego, CA). Compound treatment was followed by the addition of 1uL of the combination compounds (1uM Auranofin, 500nM each of Camptothecin, Doxorubicin, Rubitecan, and Topotecan) and assay medium to each well of the assay plates using Flying Reagent Dispenser (FRD, Aurora Discovery, San Diego, CA). The assay plates were incubated at 37 C and 5% CO2 for 48hr. Then 5uL of CellTiter-Glo reagent (Promega Corporation, Madison, WI) was added to each well of the assay plates using FRD. After 30min incubation at room temperature, the luminescence signal was quantified using a ViewLux plate reader (PerkinElmer, Shelton, CT).
Take `CCCOC(=O)c1ccc(N)cc1`: the “activity change, negative = inhibition” value was 9.2%.
The result for `Cn1cc(C(=O)[C@@H]2CCc3nc[nH]c3C2)c2ccccc21` reads 4.14%.
The result for `CC(CSC(=O)c1ccccc1)C(=O)N1C[C@@H](Sc2ccccc2)C[C@H]1C(=O)O` (stereo not given in full) reads 9.25%.
In the case of `C[C@@H](c1ncncc1F)C(O)(Cn1cncn1)c1ccc(F)cc1F` (stereo not given in full), the “activity change, negative = inhibition” value was -1.57%.
The result for `CCCCOC(=O)c1ccc(N)cc1` reads 0.253%; that for `CCOc1ccccc1O[C@H](c1ccccc1)[C@H]1CNCCO1`, 2.13%.
The result for `Cc1c(Cn2ccnc2)c2ccccc2n1CCC(=O)O` reads 14.8%; that for `NC(=O)[C@@H]1CSSCCC(=O)N[C@@H](CCCCN=C(N)N)C(=O)NCC(=O)N[C@@H](CC(=O)O)C(=O)N[C@@H](Cc2c[nH]c3ccccc23)C(=O)N2CCC[C@H]2C(=O)N1` ([Mpa][hArg]GDWPC-NH2; disulfide 1-7), 0.569%; that for `CN1CCN(C(=O)C2CCCCC2)CC1`, 13.2%.
As for `O=C(NCC(O)CO)c1c(I)c(C(=O)NCC(O)CO)c(I)c(N(CCO)C(=O)CO)c1I` (stereo not given), the “activity change, negative = inhibition” value was 13% [at 20.6 µM].
For the molecule `O=C1c2ccccc2C(=O)C1c1ccc(Br)cc1`, the “activity change, negative = inhibition” value is 4.22%.
For `C[n+]1ccccc1/C=N/O`, the “activity change, negative = inhibition” value is 7.73% [at 20.6 µM].
As to `O=C(Cn1ccnc1[N+](=O)[O-])NCCO`, the “activity change, negative = inhibition” value was 0.332%.
With `CCCCCCCCCCOc1cc2c(=O)c(C(=O)OCC)c[nH]c2cc1OCC`, the “activity change, negative = inhibition” value was 1.1%.
The result for `C1CCN2C[C@@H]3C[C@@H](CN4CCCC[C@@H]34)[C@H]2C1` reads 8.88% [at 20.6 µM]; that for `CC(=O)SC[C@@H](Cc1ccccc1)C(=O)NCC(=O)OCc1ccccc1`, 6.24% [at 20.6 µM].
As for `Cc1ccc(S(=O)(=O)NC(=O)NC2CCCCC2)cc1`, the “activity change, negative = inhibition” value was 4.52%.
The result for `CCN(CC)CCc1nc(-c2ccccc2)no1` reads 3.65% [at 20.6 µM].
The result for `C/C=C/C(=O)N(CC)c1ccccc1C` reads 9.52% [at 20.6 µM]; that for `CCOc1ccc(C(=O)OCCN(CC)CC)cc1`, 2.64%; that for `CN1CC(=O)NC1=N`, 9.32%.
Turning to `CN(C(=O)c1c(O)c2ccccc2n(C)c1=O)c1ccccc1`, the “activity change, negative = inhibition” value is 14.4%.
Take `CCN(CC)CC1CCCCN1CC(=O)N1c2ccccc2C(=O)Nc2cccnc21` (stereo not given): the “activity change, negative = inhibition” value was -2.5%.
As to `O=C1c2cccc(O)c2C(=O)c2c(O)cccc21`, the “activity change, negative = inhibition” value was 1.74%.
In the case of `C[C@H]1COc2c(C3(N)CC3)c(F)cc3c(=O)c(C(=O)O)cn1c23`, the “activity change, negative = inhibition” value was -0.84%.
Consider `Cc1cc(O)cc(C)c1Cl`, for which the “activity change, negative = inhibition” value is 0.226%.
The result for `OCC(O)CS` (stereo not given) reads 9.29%; that for `C=CCN1C[C@H](C(=O)N(CCCN(C)C)C(=O)NCC)C[C@@H]2c3cccc4[nH]cc(c34)C[C@H]21`, 2.13%.
`NNC(=O)CP(=O)(c1ccccc1)c1ccccc1`: the “activity change, negative = inhibition” value was -16.2%.
Turning to `NC(=O)c1ccc([N+](=O)[O-])cc1Cl`, the “activity change, negative = inhibition” value was 13.3%.
The result for `Cc1ccsc1C(=CCCN1CCC[C@@H](C(=O)O)C1)c1sccc1C` reads -4.46%; that for `CN1C(C)(C)CCCC1(C)C`, -1.04%; that for `COCC(=O)Nc1c(I)c(C(=O)NCC(O)CO)c(I)c(C(=O)N(C)CC(O)CO)c1I` (stereo not given), 10.2% [at 20.6 µM].
`O=C(O)[C@@H]1[C@H]2C[C@H]3c4[nH]c5ccccc5c4CCN3C[C@@H]2CC[C@@H]1O`: the “activity change, negative = inhibition” value was -2.58% [at 20.6 µM].
With `CC1(C)S[C@@H]2[C@H](NC(=O)C(C(=O)O)c3ccccc3)C(=O)N2[C@H]1C(=O)O` (stereo not given in full), the “activity change, negative = inhibition” value is -2.64%.
In the case of `Cn1c(=O)c2c(ncn2CCO)n(C)c1=O`, the “activity change, negative = inhibition” value was 1.88%.
The result for `Cc1ccccc1N=Nc1ccc(N=Nc2c(O)ccc3ccccc23)c(C)c1` reads -0.379%.
`COC(=O)c1cccnc1`: the “activity change, negative = inhibition” value is 7.09%.
The result for `Cc1c(N(C)C)c(=O)n(-c2ccccc2)n1C` reads -2.46%; that for `NC(=O)N[C@@H](CCC(=O)O)C(=O)O`, -11.2%.
